Experimental data taken from PubChem BioAssay.
The source made the active and inactive calls. Unless noted, no rule for the calls is given here.

Assays:
[1] = resazurin metabolic signal in HepG2 cells – cell-based, resazurin fluorescence, 24 h, PK04 Diversity Set, profiling panel (AID 1172); settings: HepG2 viability, higher = more signal
[2] = budding yeast growth changes without added modifier – OD600, strain BY4716, 24 h, basal condition, primary screen (AID 1173); settings: S. cerevisiae BY4716 growth, OD600, 24 h; higher = more signal, called active from +8 up or from −8 down
[3] = viability profiling in MM1S myeloma cells – cell-based, resazurin fluorescence, basal, 24 h, PK04 Diversity Set, profiling panel (AID 1174); settings: higher = more signal, called active from +8 up or from −8 down;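 also: MM1S multiple myeloma cell line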
[4] = target: Dihydroorotate dehydrogenase (quinone), mitochondrial (Plasmodium falciparum (isolate 3D7)) (UniProt Q08210); assay: inhibition of P. falciparum DHODH – biochemical, C-terminal His tag, absorbance 600 nm, primary screen (AID 1175); settings: PfDHODH enzyme, DCIP absorbance 600 nm; higher = more signal, called active from +8 up or from −8 down;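 also: recombinant parasite enzyme with a five histidine tag at its C terminus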
[5] = inhibition of PAO1 biofilm formation – strain PAO1, LB-PBS medium, absorbance 600 nm, primary screen (AID 1176); settings: P. aeruginosa PAO1 growth/biofilm, A600, 12 h; higher = more signal
[6] = growth modulation of vineyard yeast isolate – strain RM11-1a, OD600, basal, 24 h, primary screen (AID 1177);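 also: cultures grown under basal conditions with no added stressor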; settings: S. cerevisiae RM11-1a growth, OD600, 24 h; higher = more signal, called active from +8 up or from −8 down
[7] = growth of efflux-deficient E. coli DRC39 – strain DRC39, OD650, 24 h, E. coli filamentation inducers, primary screen (AID 1178);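 also: growth measured as culture turbidity by optical density at 650 nm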; settings: E. coli DRC39 acrAB, higher = more signal, called active from +8 up or from −8 down
[8] = growth of efflux-deficient E. coli DRC39 – strain DRC39, OD650, 48 h, E. coli filamentation inducers, primary screen (AID 1179);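 also: screen aims at cell division blockers that make cells filament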; settings: E. coli DRC39 delta-acrAB growth, higher = more signal, called active from +8 up or from −8 down
[9] = viability profiling in RPMI8226 myeloma cells – cell-based, resazurin fluorescence, basal, 24 h, PK04 Diversity Set, profiling panel (AID 1180); settings: higher = more signal;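 also: RPMI8826 multiple myeloma cell line at 5000 cells per well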
[10] = target: E3 ubiquitin-protein ligase XIAP (Homo sapiens) (UniProt P98170); assay: small molecules binding XIAP protein – biophysical, small-molecule microarray, fluorescence 635 nm, primary screen (AID 1181); settings: higher = more signal;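 also: score merges 667 nm emission and signal to noise over triplicate slides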
[11] = test system: XIP peptide (Xip251-270) binding; assay: XIP fragment 251-270 binding compounds – biochemical, small-molecule microarray, fluorescence 635/667 nm, 0.1 µg/mL protein, primary screen (AID 1182); settings: fluorescent protein binding, 635 nm, higher = more signal, called active from +8 up or from −8 down
XIP peptide (Xip251-270) = assay: compounds binding XIP fragment 251-270 – biochemical, small-molecule microarray, fluorescence 635/667 nm, 0.5 µg/mL protein, primary screen (AID 1183); settings: fluorescence 635 nm, higher = more signal
[12] = blood-stage malaria parasite viability loss – strain 3D7, DAPI fluorescence, 100 nL, primary screen (AID 1184);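 also: parasites grown inside human red blood cells in medium with human serum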; settings: P. falciparum 3D7 growth, 3 d, higher = more signal
[13] = target: Homeobox protein Hox-A13 (Mus musculus) (UniProt Q62424); assay: disruptors of Hoxa13 oligonucleotide interaction – biochemical, fluorescence polarization, labeled oligonucleotide, primary screen (AID 1185); settings: Hoxa13:DNA binding, 15 min, higher = more signal, called active from +8 up or from −8 down
Chain of Homeobox protein Hox-A13 (Mus musculus) (Q62424 whole entry, looked up): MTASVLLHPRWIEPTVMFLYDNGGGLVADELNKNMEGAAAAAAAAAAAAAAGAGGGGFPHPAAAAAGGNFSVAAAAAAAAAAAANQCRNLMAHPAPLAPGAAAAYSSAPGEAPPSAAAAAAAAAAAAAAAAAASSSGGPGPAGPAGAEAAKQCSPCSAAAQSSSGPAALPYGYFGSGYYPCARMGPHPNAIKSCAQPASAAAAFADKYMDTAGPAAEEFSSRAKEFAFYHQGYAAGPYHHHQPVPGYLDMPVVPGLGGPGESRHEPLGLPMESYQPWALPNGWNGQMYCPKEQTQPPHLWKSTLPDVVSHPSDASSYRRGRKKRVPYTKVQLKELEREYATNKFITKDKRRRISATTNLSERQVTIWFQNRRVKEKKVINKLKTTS

Chain of Dihydroorotate dehydrogenase (quinone), mitochondrial (Plasmodium falciparum (isolate 3D7)) (Q08210 whole entry, looked up): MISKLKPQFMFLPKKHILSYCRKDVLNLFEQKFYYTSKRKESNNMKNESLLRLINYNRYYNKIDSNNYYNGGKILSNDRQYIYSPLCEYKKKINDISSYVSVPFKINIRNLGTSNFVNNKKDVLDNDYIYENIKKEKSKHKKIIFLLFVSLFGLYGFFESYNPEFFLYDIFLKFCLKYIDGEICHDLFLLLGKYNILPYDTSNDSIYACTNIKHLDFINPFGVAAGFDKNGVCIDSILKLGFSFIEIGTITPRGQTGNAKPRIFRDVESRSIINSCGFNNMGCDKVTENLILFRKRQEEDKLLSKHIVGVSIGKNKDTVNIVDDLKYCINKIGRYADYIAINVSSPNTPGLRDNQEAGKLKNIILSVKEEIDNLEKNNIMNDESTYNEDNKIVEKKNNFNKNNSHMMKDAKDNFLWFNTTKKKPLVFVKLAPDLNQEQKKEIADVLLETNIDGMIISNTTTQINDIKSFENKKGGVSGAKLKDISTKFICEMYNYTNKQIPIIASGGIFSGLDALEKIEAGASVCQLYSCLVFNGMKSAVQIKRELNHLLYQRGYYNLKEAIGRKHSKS
Chain of E3 ubiquitin-protein ligase XIAP (Homo sapiens) (P98170 whole entry, looked up, the tested form may be a part): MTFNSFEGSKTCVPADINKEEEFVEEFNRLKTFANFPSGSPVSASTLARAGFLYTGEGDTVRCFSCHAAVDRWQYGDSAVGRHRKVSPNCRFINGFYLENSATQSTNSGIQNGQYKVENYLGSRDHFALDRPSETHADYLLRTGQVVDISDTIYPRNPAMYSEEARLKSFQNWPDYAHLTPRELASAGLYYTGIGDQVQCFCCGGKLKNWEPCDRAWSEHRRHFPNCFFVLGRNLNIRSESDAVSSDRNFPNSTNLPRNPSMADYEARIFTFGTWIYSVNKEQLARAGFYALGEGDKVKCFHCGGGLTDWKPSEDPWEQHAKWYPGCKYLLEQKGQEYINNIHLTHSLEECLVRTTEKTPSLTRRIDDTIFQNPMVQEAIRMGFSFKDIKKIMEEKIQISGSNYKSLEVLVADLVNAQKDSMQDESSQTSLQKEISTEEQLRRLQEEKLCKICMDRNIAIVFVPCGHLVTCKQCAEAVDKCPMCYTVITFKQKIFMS

Row | SMILES | z-score [1] | z-score [2] | z-score [3] | composite z-score [4] | z-score [5] | z-score [6] | z-score [7] | z-score [8] | z-score [9] | composite z-score [10] | composite z-score [11] | composite z-score (XIP peptide (Xip251-270)) | z-score [12] | z-score [13]
1 | CC(C)(C)N1C(=O)[C@H]2[C@H]3[C@H](O)[C@H](O)CC(=NO[C@@H]4O[C@H](CO)[C@@H](O)[C@H](O)[C@H]4O)[C@@H]3CC[C@H]2C1=O | -0.332 | -0.597 (inactive) | -0.236 (inactive) | 0.0902 (inactive) | 0.0821 (inactive) | -0.471 (inactive) | 0.398 (inactive) | 0.441 (inactive) | -0.449 | 0.144 | 1.16 (inactive) | 0.26 | 2.01 | 0.0059 (inactive)
2 | CCOC(=O)[C@H](Cc1ccccc1)NC(=O)CCC1CC(OC(=O)NCc2ccc3c(c2)OCO3)CC2(CCCC(COC(=O)NCc3ccccc3)O2)O1 (stereo not given in full) | 0.966 | -0.0513 (inactive) | 0.637 (inactive) | 0.208 (inactive) | 0.0858 (inactive) | 0.864 (inactive) | 0.703 (inactive) | 1.22 (inactive) | 0.676 | -0.0089 | -0.148 (inactive) | 0.389 | -1.76 | -0.513 (inactive)
3 | O=C1[C@H]2[C@H]3[C@H](O)[C@H](O)CC(=NO[C@@H]4O[C@H](CO)[C@@H](O)[C@H](O)[C@H]4O)[C@@H]3CC[C@H]2C(=O)N1Cc1ccc2c(c1)OCO2 | -0.191 | -0.387 (inactive) | 0.0622 (inactive) | 0.0922 (inactive) | -0.389 (inactive) | -0.558 (inactive) | -0.494 (inactive) | -0.136 (inactive) | 0.36 | -0.0552 | 0.297 (inactive) | 0.567 | -1.06 | -2.63 (inactive)
4 | C[C@@H](c1ccccc1)N1C(=O)[C@H]2[C@H]3[C@H](O)[C@H](O)CC(=NNC(=O)OCc4ccccc4)[C@H]3CC[C@H]2C1=O | 0.2 | 0.976 (inactive) | -0.139 (inactive) | 0.749 (inactive) | 0.413 (inactive) | 0.993 (inactive) | -0.327 (inactive) | -0.462 (inactive) | 0.368 | -0.163 | -0.724 (inactive) | -0.131 | -0.547 | -5.68 (inactive)
5 | CC(C)[C@@H](OCc1ccccc1)[C@H](C)C=NOC[C@@H](C)[C@H](OCc1ccccc1)C(C)C | -0.914 | 0.425 (inactive) | -0.908 (inactive) | -0.213 (inactive) | -0.324 (inactive) | -0.089 (inactive) | 0.705 (inactive) | 1.09 (inactive) | -1.11 | -0.345 | 0.468 (inactive) | -0.185 | 0.128 | 0.24 (inactive)
6 | CC(=O)OC[C@H]1O[C@H](CCON=C(C)CCC(=O)OC[C@H]2O[C@H](C#Cc3ccccc3)C=C[C@@H]2Oc2ccc(C)cc2)C=C[C@@H]1OC(C)=O | -0.508 | 0.511 (inactive) | -0.795 (inactive) | -0.84 (inactive) | 0.405 (inactive) | 0.661 (inactive) | 0.674 (inactive) | 0.59 (inactive) | -0.31 | -0.241 | -0.365 (inactive) | 0.0804 | 0.724 | -2.62 (inactive)
7 | CCOC(=O)CCN1C(=O)[C@H]2[C@H]3[C@H](O)[C@H](O)CC(=O)[C@H]3CC[C@H]2C1=O | -0.228 | -0.329 (inactive) | 0.552 (inactive) | -2.85 (inactive) | 0.0122 (inactive) | -0.336 (inactive) | 0.231 (inactive) | -1.81 (inactive) | 0.566 | 0.065 | -0.245 (inactive) | 0.23 | -1.18 | 0.804 (inactive)
8 | O=C1[C@H]2[C@H]3[C@H](O)[C@H](O)CC(=NO[C@@H]4O[C@H](CO)[C@@H](O)[C@H](O)[C@H]4O)[C@@H]3CC[C@H]2C(=O)N1c1ccc(F)cc1F | 0.662 | -0.767 (inactive) | 0.412 (inactive) | -1.39 (inactive) | -0.118 (inactive) | -0.815 (inactive) | 0.789 (inactive) | 0.391 (inactive) | 0.741 | -0.313 | 0.34 (inactive) | 0.225 | 0.531 | 0.036 (inactive)
9 | COc1ccc(O[C@H]2C=C[C@@H](c3ccccc3)O[C@@H]2CON=C[C@@H](C)[C@H](OCc2ccccc2)C(C)C)cc1 | -0.821 | 0.742 (inactive) | -1.69 (inactive) | -0.896 (inactive) | -0.348 (inactive) | 0.443 (inactive) | 0.335 (inactive) | 1.01 (inactive) | -0.854 | 0.144 | 0.0702 (inactive) | -0.126 | -0.118 | -0.538 (inactive)
10 | O=C1[C@H]2[C@H]3[C@H](O)[C@H](O)CC(=NOC[C@@H](O)COCc4ccco4)[C@H]3CC[C@H]2C(=O)N1C1CCCCC1 | 0.0194 | -0.563 (inactive) | -0.304 (inactive) | -2.13 (inactive) | 0.188 (inactive) | -0.479 (inactive) | 0.426 (inactive) | -0.0377 (inactive) | -0.263 | 0.116 | -0.26 (inactive) | -0.37 | -1.24 | -0.271 (inactive)
11 | CO[C@@H]1COC(=O)CC=C[C@@H](C)[C@H](OC)COC(=O)[C@H](COCc2ccccc2)NC(=O)CC=C[C@H]1C | 0.628 | -1.13 (inactive) | -0.0928 (inactive) | -0.0234 (inactive) | -0.225 (inactive) | -0.47 (inactive) | 0.406 (inactive) | -0.723 (inactive) | 1.35 | 0.17 | 0.025 (inactive) | -0.988 | -0.17 | -1.64 (inactive)
12 | C[C@@H]1CCC2C(=O)N(Cc3ccccc3)C[C@@H](O)CN2[C@H]1c1ccc(Br)cc1 (stereo not given in full) | 0.644 | -5.68 (inactive) | 0.726 (inactive) | -1.3 (inactive) | 0.924 (inactive) | -1.71 (inactive) | 0.957 (inactive) | -1.25 (inactive) | 0.39 | -0.0009 | 1 (inactive) | 0.689 | 0.787 | -3.92 (inactive)
13 | CC(=O)O[C@H]1C2=C(C(=O)[C@@H]3O[C@@H]31)[C@H]1C(C)O[C@@H]2[C@@]23C(=O)[C@@H]4O[C@@H]4[C@@H](O)C2=CO[C@H](C)[C@@H]13 (stereo not given in full) | 0.0072 | 0.174 (inactive) | -1.01 (inactive) | -0.0495 (inactive) | -0.0812 (inactive) | -0.2 (inactive) | 0.223 (inactive) | 0.186 (inactive) | -1.12 | -0.0454 | -0.179 (inactive) | -0.697 | -0.771 | -0.465 (inactive)
14 | CC(C)=CCCC(C)=CCON=C1[C@H]2CCn3c(=O)n(C)c(=O)n3[C@H]2[C@H](O)[C@@H]2O[C@H]12 | -0.653 | -0.777 (inactive) | -2.63 (inactive) | -0.251 (inactive) | -0.543 (inactive) | 0.199 (inactive) | 0.119 (inactive) | 0.214 (inactive) | -0.88 | 0.153 | 0.258 (inactive) | 0.246 | -1.55 | -0.682 (inactive)
15 | COC(=O)[C@@H]1CCCN1C(=O)[C@@H](C)CO | -0.337 | -1.06 (inactive) | -0.379 (inactive) | -2.93 (inactive) | 0.0372 (inactive) | -0.213 (inactive) | -1.47 (inactive) | -2.18 (inactive) | -0.376 | -0.0415 | 0.446 (inactive) | 0.0063 | -1.35 | 1.64 (inactive)
